Values joined by “and” are separate entries in the source; they are usually repeats but may differ in a detail not shown here. Equal entries are not always repeated. Records with an inconclusive call do not appear. Where a structure was tested more than once in an assay, its records may differ in their call. Active and inactive are the calls of the source. Rule for the calls: active = hit-call score of the fitted dose curve at least 0.9, where 1 is the maximum; inconclusive = response in the unintended direction; inactive = score below 0.9.
Assay: CCTE_Shafer_MEA_acute_AB: CCTE's Alamar Blue Assay for Cytotoxicity in the Neural Acute Assay, Shafer Lab (AID 2284069);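 note: active compounds lower the viability signal compared with DMSO wells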
Procedure, shortened: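 Resazurin reduction (CellTiter Blue, 1:6 in fresh medium) read at ex 544/em 590 nm marks viability loss relative to DMSO. Cells: primary rat cortical neuron networks on microelectrode arrays, treated after baseline recording at 13 or 15 days in vitro.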

Row | Compound | outcome
1 | Nc1c(Cl)c(F)nc(OCC(=O)O)c1Cl | inactive
2 | Cc1ccc(N=CN(C)C=Nc2ccc(C)cc2C)c(C)c1 | inactive
3 | CNC(=O)Oc1cccc2ccccc12 | inactive
4 | COP(=S)(OC)SCn1nnc2ccccc2c1=O | inactive
5 | C=C(C)CN(CC)c1c([N+](=O)[O-])cc(C(F)(F)F)cc1[N+](=O)[O-] | inactive
6 | N#CN=C1SCCN1Cc1ccc(Cl)nc1 | inactive
7 | OC(c1ccc(Cl)cc1)(c1ccc(Cl)cc1)C(Cl)(Cl)Cl | inactive
8 | CC1(C)C(C=C(Cl)Cl)C1C(=O)OC(C#N)c1cccc(Oc2ccccc2)c1 (stereo not given) | inactive
9 | CC(C)=CC1C(C(=O)OCc2coc(Cc3ccccc3)c2)C1(C)C (stereo not given) | inactive
10 | CO/N=C(/C1=NOCCO1)c1ccccc1Oc1ncnc(Oc2ccccc2Cl)c1F | inactive
11 | Clc1nc(Cl)nc(Nc2ccccc2Cl)n1 | inactive
12 | CCOC(=O)C(C)OC(=O)c1cc(Oc2ccc(C(F)(F)F)cc2Cl)ccc1[N+](=O)[O-] (stereo not given) | inactive
13 | CCOP(=O)(OCC)Oc1nc(Cl)c(Cl)cc1Cl | inactive
14 | CC(C)N1C(=O)N(c2ccccc2)CSC1=NC(C)(C)C | inactive
15 | CCOc1nc(F)cc2nc(S(=O)(=O)Nc3c(Cl)cccc3Cl)nn12 | inactive
16 | CC1(C)CCC(=Cc2ccc(Cl)cc2)C1(O)Cn1cncn1 (stereo not given) | inactive
17 | Cn1c(-c2ccccc2)cc(-c2ccccc2)[n+]1C | inactive
18 | CC(C)C1(C)N=C(c2ncccc2C(=O)O)NC1=O (stereo not given) | inactive

Assay: CCTE_Shafer_MEA_dev_AB: CCTE's Alamar Blue Assay for Cytotoxicity in the Neural Network Formation Assay, Shafer Lab (AID 2284083);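 note: resazurin reduction fluorescence as viability of cultured neurons; twelve days of exposure from plating with re-dosing on DIV 5 and 9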
Procedure, shortened: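 Resazurin fluorescence, relative to DMSO, gauges viability after twelve days of exposure that began at plating of rat cortical neurons (1.5 x 10^5 cells/well, 48-well MEA); treatment renewed with full medium exchange on DIV 5 and 9.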

Row | Compound | AC50 | outcome
19 | CNC(=O)Oc1cccc2ccccc12 | 15 µM (active) | inactive
20 | Cc1c(COC(=O)[C@@H]2[C@H](/C=C(\Cl)C(F)(F)F)C2(C)C)cccc1-c1ccccc1 | 14.6 µM (active) and 14.9 µM (active) | –
21 | COP(=S)(OC)SCn1nnc2ccccc2c1=O | 26.2 µM (active) | –
22 | C=C(C)CN(CC)c1c([N+](=O)[O-])cc(C(F)(F)F)cc1[N+](=O)[O-] | 15.6 µM (active) | –
23 | CC1(C)C(C(=O)OC(C#N)c2cccc(Oc3ccccc3)c2)C1(C)C (stereo not given) | 1.98 µM (active) | –
24 | CCSC(=O)N1CCCCCC1 | – | inactive
25 | COP(=O)(OC)O/C(C)=C/C(=O)N(C)C | – | inactive
26 | O=C(Nc1ccccc1-c1ccc(Cl)cc1)c1cccnc1Cl | 77.7 µM (active) | inactive
27 | CC1(C)C(C=C(Cl)Cl)C1C(=O)OC(C#N)c1cccc(Oc2ccccc2)c1 (stereo not given) | – | inactive
28 | CS(=O)(=O)c1ccc(C(=O)C2C(=O)CCCC2=O)c([N+](=O)[O-])c1 | – | inactive
29 | COC(=O)N(C(=O)N1CO[C@@]2(C(=O)OC)Cc3cc(Cl)ccc3C2=N1)c1ccc(OC(F)(F)F)cc1 | 2.98 µM (active) | –
30 | CCN(CC)c1nc(C)cc(OP(=S)(OC)OC)n1 | 50 µM (active) | –
31 | CC(C)=CC1C(C(=O)OCc2coc(Cc3ccccc3)c2)C1(C)C (stereo not given) | – | inactive
32 | CO/N=C(/C1=NOCCO1)c1ccccc1Oc1ncnc(Oc2ccccc2Cl)c1F | 1.47 µM (active) and 2.27 µM (active) | –
33 | CCOC(=O)C(C)OC(=O)c1cc(Oc2ccc(C(F)(F)F)cc2Cl)ccc1[N+](=O)[O-] (stereo not given) | – | inactive
34 | CC(C)(C)C(=O)C(Oc1ccc(Cl)cc1)n1cncn1 (stereo not given) | 38.6 µM (active) | –
35 | COP(=S)(OC)Oc1ccc([N+](=O)[O-])c(C)c1 | – | inactive
36 | CCOP(=O)(OCC)Oc1nc(Cl)c(Cl)cc1Cl | 9.43 µM (active) and 334 nM (active) | inactive
37 | CCNC(=O)NC(=O)C(C#N)=NOC | – | inactive
38 | CCCN(CC)CC1COC2(CCC(C(C)(C)C)CC2)O1 (stereo not given) | 0.246 µM (active) | –
39 | O=C1C2CC=CCC2C(=O)N1SC(Cl)(Cl)Cl (stereo not given) | 16.1 µM (active) and 14.7 µM (active) | –

Assay: CCTE_Shafer_MEA_acute_LDH: CCTE's Lactate Dehydrogenase Assay for Cytotoxicity in the Neural Acute Assay, Shafer Lab (AID 2284086);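 note: active means LDH release rises above DMSO vehicle level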
Procedure, shortened: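 Rat cortical neurons cultured on microelectrode arrays; baseline 40-min recording, compound added, second 40-min recording; medium then sampled for released LDH (colorimetric kit, 490 nm). DMSO = negative control.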

Row | Compound | outcome
40 | CCOc1cc(C(C)(C)C)ccc1C1COC(c2c(F)cccc2F)=N1 (stereo not given) | inactive
41 | Nc1c(Cl)c(F)nc(OCC(=O)O)c1Cl | inactive
42 | CCCC(=NOCC)C1=C(O)CC(CC(C)SCC)CC1=O (stereo not given) | inactive
43 | Cc1c(COC(=O)[C@@H]2[C@H](/C=C(\Cl)C(F)(F)F)C2(C)C)cccc1-c1ccccc1 | inactive
44 | COP(=S)(OC)SCn1nnc2ccccc2c1=O | inactive
45 | Cc1nc(N(C)C)nc(OC(=O)N(C)C)c1C | inactive
46 | COCC(=O)N(c1c(C)cccc1C)C(C)C(=O)OC (stereo not given) | inactive
47 | CC(C)N1C(=O)c2ccccc2NS1(=O)=O | inactive
48 | N#CN=C1SCCN1Cc1ccc(Cl)nc1 | inactive
49 | OC(c1ccc(Cl)cc1)(c1ccc(Cl)cc1)C(Cl)(Cl)Cl | inactive
50 | O=C(Nc1ccccc1-c1ccc(Cl)cc1)c1cccnc1Cl | inactive
51 | CC1(C)C(C=C(Cl)Cl)C1C(=O)OC(C#N)c1cccc(Oc2ccccc2)c1 (stereo not given) | inactive
52 | COC(=O)N(C(=O)N1CO[C@@]2(C(=O)OC)Cc3cc(Cl)ccc3C2=N1)c1ccc(OC(F)(F)F)cc1 | inactive
53 | CC(C)=CC1C(C(=O)OCc2coc(Cc3ccccc3)c2)C1(C)C (stereo not given) | inactive
54 | CCCCC(O)(Cn1cncn1)c1ccc(Cl)cc1Cl (stereo not given) | inactive
55 | Clc1nc(Cl)nc(Nc2ccccc2Cl)n1 | inactive
56 | CCOC(=O)C(C)OC(=O)c1cc(Oc2ccc(C(F)(F)F)cc2Cl)ccc1[N+](=O)[O-] (stereo not given) | inactive
57 | CCOP(=O)(OCC)Oc1nc(Cl)c(Cl)cc1Cl | inactive
58 | CC(C)N1C(=O)N(c2ccccc2)CSC1=NC(C)(C)C | inactive
59 | CC1(C)CCC(=Cc2ccc(Cl)cc2)C1(O)Cn1cncn1 (stereo not given) | inactive
60 | N#Cc1c[nH]cc1-c1cccc2c1OC(F)(F)O2 | inactive
61 | Cn1c(-c2ccccc2)cc(-c2ccccc2)[n+]1C | inactive
62 | CC(C)C1(C)N=C(c2ncccc2C(=O)O)NC1=O (stereo not given) | inactive

From PubChem BioAssay (EPA / NIEHS)
